Assay outcomes from PubChem BioAssay.
Pf Dd2 inh = inhibitors of Plasmodium falciparum Dd2 growth. P. falciparum Dd2 growth, SYBR Green, 72 h; active compounds read low. activity change, % at 10 µM. hit rate 2.3% among 94,000; in the data active = activity change below about -80%; inconclusive = no clear call, values can overlap the other calls
T cruzi growth-1 = inhibitors of T. cruzi proliferation; hit rate 5.9% among 77,000; AID 624255; inhibition, % at 8.34 µM; T. cruzi beta-gal in NIH3T3, GalScreen luminescence, 90 h;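 active = mean inhibition above about 93%, with at least 55% of replicates each passing it, limit read from the data, passing the limit was not always enough; inconclusive = only one of those two conditions holds; inactive = neither condition holds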
C diff HTS = inhibitors of Clostridium difficile growth; Clostridium difficile clinical isolate growth, OD600, 24 h; active compounds read low; growth activity, negative = inhibition, % at 16 µg/mL (by protocol); hit rate 0.25% among 86,000; AID 1259249;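 active = mean growth activity at or below -80% and every replicate also at or below -80%; inconclusive = mean at or below -80% but some replicate above -80%; inactive = mean growth activity above -80%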;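 note: 0% = DMSO wells and -100% = levofloxacin 16 µg/mL wells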
T cruzi growth-2 = blocks T. cruzi growth in NIH3T3 host cells | T. cruzi beta-gal in NIH3T3, GalScreen luminescence, 90 h | hit rate 72% among 5,600 | AID 651739 | shares compounds with T cruzi growth-1 | inhibition, % at 8.35 µM;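 active = mean replicate inhibition above about 95% and at least 55% of replicates individually reaching it, limit read from the data; inconclusive = only one of the two criteria is met; inactive = neither criterion is met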
T cruzi growth-3 = inhibitors of T. cruzi proliferation; shares compounds with T cruzi growth-1; T. cruzi beta-gal in NIH3T3, GalScreen luminescence, 90 h; hit rate 21% among 5,600; AID 651740; inhibition, % at 2.09 µM;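 active = mean inhibition above about 95%, with at least 55% of replicates also reaching it, limit read from the data; inconclusive = meets just one of the two conditions; inactive = meets neither condition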;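 note: plate controls were neutral control median for no effect and positive control median for full effect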
NIH3T3 tox = cytotoxicity in mouse NIH/3T3 fibroblasts. cytotoxicity (signal decrease), % at 8.35 µM. AID 651742. NIH/3T3 viability, CellTiter-Glo ATP luminescence, 90 h. hit rate 14% among 5,600. shares compounds with T cruzi growth-1;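 active = mean signal decrease across replicates above about 35% based on untreated-well scatter, with enough replicates individually passing, limit read from the data; inconclusive = no rule stated though some were filed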;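 note: 0% = median of neutral control wells and 100% = median of positive control wells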
3T3 cytotox 2 = cytotoxicity in mouse NIH/3T3 fibroblasts | shares compounds with T cruzi growth-1 | NIH/3T3 viability, CellTiter-Glo ATP luminescence, 90 h | inhibition, % at 24.9 µM | hit rate 56% among 5,600;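 active = mean loss of cell viability signal at or above a set limit, and enough replicates individually reaching it; inconclusive = meets only the mean limit or only the replicate share; inactive = meets neither condition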;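 note: 0% = median of neutral control wells and 100% = median of positive control wells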
* marks the source's active call; other numbers are inactive results; ? = inconclusive; / = no result shown. Only some compounds are listed: those with a hit (about 6.8% of all), similar ones and a draw of the others.

SMILES | Pf Dd2 inh | T cruzi growth-1 | C diff HTS | T cruzi growth-2 | T cruzi growth-3 | NIH3T3 tox | 3T3 cytotox 2
COc1ccc(S(=O)(=O)N(C)C[C@@H]2Oc3cc(C4=CCCC4)ccc3S(=O)(=O)N([C@@H](C)CO)C[C@@H]2C)cc1 | -60.7 | 109.0* | 19.2 | 104.3* | 88.2 | 27.3 | 38.5*
C[C@H](CO)N1C[C@H](C)[C@H](CN(C)Cc2ccc(C(F)(F)F)cc2)Oc2c(NS(=O)(=O)c3cccs3)cccc2C1=O | -13.8 | 78.1 | 3.2 | / | / | / | /
COc1cccc(NC(=O)N(C)C[C@@H]2Oc3cc(-c4ccccc4F)ccc3S(=O)(=O)N([C@@H](C)CO)C[C@@H]2C)c1 | -60.4 | 87.5 | 8.1 | / | / | / | /
COc1ccc(S(=O)(=O)N2C[C@@H](O)COC[C@H]3O[C@H](CC(=O)NCc4ccc(Cl)c(Cl)c4)CC[C@@H]32)cc1 | -8.4 | 129.0* | 84.9 | 91.8 | 21.6 | -1.9 | 43.0*
C[C@@H]1CN([C@@H](C)CO)S(=O)(=O)c2ccc(/C=C/c3ccccc3)cc2O[C@@H]1CN(C)Cc1cccnc1 | -37.4 | 88.3* | -5.5 | 91.5 | 86.6 | 69.6* | 94.5*
O=C(C[C@H]1CC[C@@H]2[C@H](COC[C@H](O)CN2CC2CCCC2)O1)NCC1CC1 | 21.5 | / | -6.4 | / | / | / | /
C[C@H]1CN([C@@H](C)CO)C(=O)c2cccc(NC(=O)CCCCCC(=O)Nc3ccccc3N)c2O[C@H]1CN(C)C(=O)Nc1ccc(F)cc1 | -58.5 | / | -1.8 | / | / | / | /
N#C[C@H]1[C@@H](c2ccc(-c3ccccc3)cc2)[C@@H](CO)N1S(=O)(=O)Cc1ccccc1 | -15.0 | 90.9 | -0.1 | / | / | / | /
COC(=O)C(CC#Cc1ccc2c(c1)[C@]1(C(=O)N2)[C@H](c2ccc(OCCO)cc2)N2[C@H](c3ccccc3)[C@H](c3ccccc3)OC(=O)[C@H]2[C@@H]1C(=O)NC[C@H](O)c1ccccc1)C(=O)OC | / | / | -0.9 | / | / | / | /
OC[C@@H]1[C@@H](c2ccc(C#CC3(O)CCCC3)cc2)[C@@H]2CN(Cc3cccnc3)CCCCN12 | -9.1 | 85.1 | -4.9 | / | / | / | /
Cc1cc(C(=O)Nc2cccc3c2O[C@@H](CN(C)C(=O)Nc2c(C)noc2C)[C@H](C)CN([C@H](C)CO)C3=O)n(C)n1 | 66.2 | -20.3 | / | / | / | / | /
C[C@@H]1CCCCO[C@@H](CN(C)Cc2ccncc2)[C@H](C)CN([C@H](C)CO)C(=O)c2cc(NS(C)(=O)=O)ccc2O1 | 32.2 | 102.4* | 1.0 | -24.9 | -13.1 | 8.2 | 11.7
CCC(=O)N1CCCCN2[C@@H](CO)[C@@H](c3ccc(C#Cc4cccnc4)cc3)[C@@H]2C1 | -24.0 | 111.0* | 0.0 | 102.0* | 76.0 | 7.9 | 7.6
CC(C)CC#Cc1ccc2c(c1)O[C@H](CN(C)S(=O)(=O)c1cccc(F)c1)[C@H](C)CN([C@H](C)CO)S2(=O)=O | -76.7 | 112.1* | 5.4 | 99.7* | 115.6* | 18.9 | 98.4*
O=C(C[C@@H]1C=C[C@@H](NC(=O)Nc2ccccc2)[C@@H](CO)O1)NCc1cccc(F)c1 | -4.8 | -16.5 | 3.7 | / | / | / | /
C[C@H](CO)N1C[C@H](C)[C@@H](CN(C)S(C)(=O)=O)Oc2c(NC(=O)CCCCCC(=O)Nc3ccccc3N)cccc2C1=O | 68.2 | / | -2.0 | / | / | / | /
COc1ccc(S(=O)(=O)N2CCCCN3[C@H](CO)[C@H](c4ccc(-c5cccnc5)cc4)[C@@H]3C2)cc1 | -23.7 | 104.0* | 1.7 | 104.3* | 39.4 | -13.3 | 42.1*
C[C@H]1CN([C@@H](C)CO)S(=O)(=O)c2ccc(C#CC3CCCC3)cc2O[C@H]1CN(C)S(C)(=O)=O | 0.1 | 88.7 | / | / | / | / | /
CN1C(=O)c2cc(NC(=O)c3cccs3)ccc2OC[C@H]2O[C@@H](CC(=O)O)CC[C@@H]21 | 1.5 | -19.6 | -4.2 | / | / | / | /
CN1C(=O)c2cc(NC(=O)Nc3cccc(Cl)c3)ccc2OC[C@H]2O[C@@H](CC(=O)O)CC[C@H]21 | 16.6 | -76.0 | 4.5 | / | / | / | /
CO[C@@H]1CN(C)C(=O)c2cc(C#N)ccc2OCC[C@@H]2CC[C@@H](OC)[C@@H](CN(C)C(=O)[C@H]1C)O2 | / | 24.4 | -6.4 | / | / | / | /
Cc1ccc(S(=O)(=O)NCC[C@H]2CC[C@@H](NC(=O)c3cccnc3)[C@H](CO)O2)cc1 | 10.3 | 11.3 | 0.5 | / | / | / | /
C/C=C/c1cnc2c(c1)C(=O)N([C@H](C)CO)C[C@@H](C)[C@H](CN(C)C(=O)Cc1ccccc1)O2 | 43.5 | 24.6 | -1.3 | / | / | / | /
